# Legend:
# Assay in all cases: DAPPL (digital affinity profiling via proximity ligation, sequencing); 10 mM Tris-HCl pH 7.5, 50 mM NaCl, 1 mM DTT, 4% glycerol, room temperature, 30 min; GST-TFs on glutathione beads, 16-mer random dsDNA library, 0.1% formaldehyde crosslink after washing; high values mean tight binding
# Conditions in all cases: protein: recombinant; tags: N-terminal GST; dsDNA, one strand shown
# [1] = molecular target: T1, ELK1 (Homo sapiens, UniProt P19419 1-428)
# T1 sequence: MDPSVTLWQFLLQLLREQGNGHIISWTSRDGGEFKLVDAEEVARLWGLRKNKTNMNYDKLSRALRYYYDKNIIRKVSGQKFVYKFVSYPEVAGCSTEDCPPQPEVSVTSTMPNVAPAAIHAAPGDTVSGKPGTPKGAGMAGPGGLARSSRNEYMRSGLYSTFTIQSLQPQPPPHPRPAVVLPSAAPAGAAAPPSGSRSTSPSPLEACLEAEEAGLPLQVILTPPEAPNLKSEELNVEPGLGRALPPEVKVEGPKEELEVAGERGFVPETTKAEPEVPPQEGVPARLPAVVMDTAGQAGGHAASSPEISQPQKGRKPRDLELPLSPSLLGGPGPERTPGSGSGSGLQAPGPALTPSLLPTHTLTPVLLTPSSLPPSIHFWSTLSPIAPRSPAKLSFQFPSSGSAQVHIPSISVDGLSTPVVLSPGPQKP
# Outline: (§1)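 Sequencing on an Illumina NextSeq500 followed washing, crosslinking with 0.1% formaldehyde, proximity ligation (BsaI/T4 ligase, 1 h, 37 °C) and PCR amplification of pools that had been incubated for 30 min at room temperature with 200 nmole of a random double-stranded 16-mer DNA library in Tris/NaCl/DTT/glycerol buffer. Each pool held DNA-barcoded human transcription factors, expressed in yeast as GST fusions and captured on glutathione beads, plus a tag-only sample. Binding signal is a hexamer's read frequency for a factor divided by its frequency in the tag-only sample.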
# [2] = molecular target: T2, GABPA (Homo sapiens, UniProt Q06546 1-454)
# T2 sequence: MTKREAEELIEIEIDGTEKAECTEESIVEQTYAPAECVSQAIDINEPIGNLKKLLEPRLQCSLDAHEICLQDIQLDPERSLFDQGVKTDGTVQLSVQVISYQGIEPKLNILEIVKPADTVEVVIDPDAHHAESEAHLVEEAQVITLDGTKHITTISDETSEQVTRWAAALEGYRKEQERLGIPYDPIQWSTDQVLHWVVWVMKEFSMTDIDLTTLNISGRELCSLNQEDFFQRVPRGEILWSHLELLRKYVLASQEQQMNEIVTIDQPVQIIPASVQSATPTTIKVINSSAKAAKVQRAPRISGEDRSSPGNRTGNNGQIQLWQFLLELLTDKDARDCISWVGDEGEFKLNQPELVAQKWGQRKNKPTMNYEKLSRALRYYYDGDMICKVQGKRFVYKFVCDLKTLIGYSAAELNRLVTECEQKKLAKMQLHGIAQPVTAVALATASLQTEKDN
# Outline: as §1
# [3] = molecular target: T3, ERG (Homo sapiens, UniProt P11308 1-479)
# T3 sequence: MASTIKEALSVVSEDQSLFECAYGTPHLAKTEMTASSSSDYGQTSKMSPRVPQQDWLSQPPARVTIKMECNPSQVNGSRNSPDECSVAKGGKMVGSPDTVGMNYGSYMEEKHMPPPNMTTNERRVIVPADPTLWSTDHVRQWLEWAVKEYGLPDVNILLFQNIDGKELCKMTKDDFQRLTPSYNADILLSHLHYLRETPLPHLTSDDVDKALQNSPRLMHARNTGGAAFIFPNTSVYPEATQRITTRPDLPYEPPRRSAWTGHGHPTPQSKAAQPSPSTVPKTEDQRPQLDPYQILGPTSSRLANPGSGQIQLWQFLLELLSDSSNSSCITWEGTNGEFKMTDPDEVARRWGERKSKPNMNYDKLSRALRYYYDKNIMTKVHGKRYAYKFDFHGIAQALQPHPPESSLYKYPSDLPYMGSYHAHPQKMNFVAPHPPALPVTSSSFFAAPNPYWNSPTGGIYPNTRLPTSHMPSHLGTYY
# Outline: as §1
# [4] = molecular target: ELF1 (Homo sapiens, UniProt P32519 1-619)
# ELF1, sequence (P32519 whole entry): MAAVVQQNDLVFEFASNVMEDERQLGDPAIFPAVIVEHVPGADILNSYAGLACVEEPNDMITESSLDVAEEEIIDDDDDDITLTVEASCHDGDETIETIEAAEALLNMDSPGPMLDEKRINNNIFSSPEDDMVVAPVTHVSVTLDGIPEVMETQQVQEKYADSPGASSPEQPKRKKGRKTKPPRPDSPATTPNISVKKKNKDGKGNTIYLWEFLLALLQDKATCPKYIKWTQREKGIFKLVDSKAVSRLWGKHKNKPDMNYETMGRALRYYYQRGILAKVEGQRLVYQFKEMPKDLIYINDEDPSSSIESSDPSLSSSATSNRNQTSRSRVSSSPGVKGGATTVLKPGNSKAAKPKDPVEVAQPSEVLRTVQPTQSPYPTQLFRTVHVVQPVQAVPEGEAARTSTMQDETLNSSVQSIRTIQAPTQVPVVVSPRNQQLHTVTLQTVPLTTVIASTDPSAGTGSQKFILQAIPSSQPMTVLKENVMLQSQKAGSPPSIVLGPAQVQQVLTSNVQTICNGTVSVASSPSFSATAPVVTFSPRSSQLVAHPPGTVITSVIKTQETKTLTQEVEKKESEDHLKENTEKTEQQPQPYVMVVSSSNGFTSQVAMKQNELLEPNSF
# Outline: as §1
# [5] = molecular target: T4, EHF (Homo sapiens, UniProt Q9NZC4 1-300)
# T4 sequence: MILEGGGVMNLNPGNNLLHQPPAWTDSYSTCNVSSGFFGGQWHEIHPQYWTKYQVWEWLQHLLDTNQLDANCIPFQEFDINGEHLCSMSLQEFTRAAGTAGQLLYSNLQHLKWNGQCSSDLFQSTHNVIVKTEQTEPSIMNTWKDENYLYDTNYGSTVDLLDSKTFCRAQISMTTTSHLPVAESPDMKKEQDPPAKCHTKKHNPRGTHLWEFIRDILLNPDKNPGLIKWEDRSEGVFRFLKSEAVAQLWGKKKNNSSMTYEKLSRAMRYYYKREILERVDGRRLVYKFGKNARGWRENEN
# Outline: as §1
# [6] = molecular target: SPIB (Homo sapiens, UniProt Q01892 1-262)
# SPIB, sequence (Q01892 whole entry): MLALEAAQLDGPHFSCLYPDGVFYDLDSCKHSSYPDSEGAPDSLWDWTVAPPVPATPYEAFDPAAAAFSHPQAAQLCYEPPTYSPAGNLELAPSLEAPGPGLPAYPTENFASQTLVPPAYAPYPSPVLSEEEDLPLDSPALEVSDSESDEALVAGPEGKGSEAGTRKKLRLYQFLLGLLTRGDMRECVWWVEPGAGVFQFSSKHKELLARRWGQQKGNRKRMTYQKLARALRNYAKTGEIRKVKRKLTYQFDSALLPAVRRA
# Outline: as §1
# [7] = molecular target: T5, FEV (Homo sapiens, UniProt Q99581 1-238)
# T5 sequence: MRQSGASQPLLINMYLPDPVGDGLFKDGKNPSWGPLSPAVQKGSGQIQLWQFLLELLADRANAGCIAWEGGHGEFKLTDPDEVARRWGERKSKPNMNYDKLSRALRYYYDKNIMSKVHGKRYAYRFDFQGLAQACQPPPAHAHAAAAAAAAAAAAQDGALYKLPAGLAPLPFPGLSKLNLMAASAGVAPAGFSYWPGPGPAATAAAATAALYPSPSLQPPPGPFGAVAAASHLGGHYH
# Outline: as §1
# [8] = molecular target: ETV5 (Homo sapiens, UniProt P41161 1-510)
# ETV5, sequence (P41161 whole entry): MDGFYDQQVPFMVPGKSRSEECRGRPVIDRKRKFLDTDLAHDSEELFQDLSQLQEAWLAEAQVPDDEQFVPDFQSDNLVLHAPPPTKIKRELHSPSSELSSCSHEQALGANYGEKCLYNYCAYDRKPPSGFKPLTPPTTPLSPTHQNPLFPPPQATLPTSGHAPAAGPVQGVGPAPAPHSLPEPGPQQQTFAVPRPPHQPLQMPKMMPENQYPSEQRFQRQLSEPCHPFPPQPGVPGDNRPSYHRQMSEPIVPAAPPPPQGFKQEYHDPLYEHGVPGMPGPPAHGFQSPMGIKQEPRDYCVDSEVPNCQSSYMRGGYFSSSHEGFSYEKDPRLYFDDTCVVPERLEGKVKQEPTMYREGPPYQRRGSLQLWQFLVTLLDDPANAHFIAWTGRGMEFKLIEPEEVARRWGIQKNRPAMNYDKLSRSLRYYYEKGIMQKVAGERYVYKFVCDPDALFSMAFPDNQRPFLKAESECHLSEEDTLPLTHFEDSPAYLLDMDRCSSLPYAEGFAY
# Outline: as §1
# [9] = molecular target: ELF4 (Homo sapiens, UniProt Q99607 1-663)
# ELF4, sequence (Q99607 whole entry): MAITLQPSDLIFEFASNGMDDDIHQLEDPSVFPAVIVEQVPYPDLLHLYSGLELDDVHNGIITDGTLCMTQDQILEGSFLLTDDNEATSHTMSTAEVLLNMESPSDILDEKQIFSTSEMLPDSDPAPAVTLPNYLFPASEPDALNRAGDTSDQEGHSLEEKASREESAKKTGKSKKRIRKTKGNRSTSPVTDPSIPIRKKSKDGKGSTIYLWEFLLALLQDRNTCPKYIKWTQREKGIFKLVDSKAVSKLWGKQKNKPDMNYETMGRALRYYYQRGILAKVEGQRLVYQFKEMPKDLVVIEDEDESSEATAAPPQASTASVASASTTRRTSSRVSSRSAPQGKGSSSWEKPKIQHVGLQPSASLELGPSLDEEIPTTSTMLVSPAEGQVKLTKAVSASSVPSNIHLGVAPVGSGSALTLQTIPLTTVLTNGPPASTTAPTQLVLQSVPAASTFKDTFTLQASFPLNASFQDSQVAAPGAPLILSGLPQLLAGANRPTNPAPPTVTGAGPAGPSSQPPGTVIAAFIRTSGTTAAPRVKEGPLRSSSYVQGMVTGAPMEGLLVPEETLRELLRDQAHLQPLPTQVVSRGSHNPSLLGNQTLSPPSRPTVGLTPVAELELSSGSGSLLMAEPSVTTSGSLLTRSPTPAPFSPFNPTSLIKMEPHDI
# Outline: as §1
# [10] = molecular target: T6, ELK4 (Homo sapiens, UniProt P28324-2 1-405)
# T6 sequence: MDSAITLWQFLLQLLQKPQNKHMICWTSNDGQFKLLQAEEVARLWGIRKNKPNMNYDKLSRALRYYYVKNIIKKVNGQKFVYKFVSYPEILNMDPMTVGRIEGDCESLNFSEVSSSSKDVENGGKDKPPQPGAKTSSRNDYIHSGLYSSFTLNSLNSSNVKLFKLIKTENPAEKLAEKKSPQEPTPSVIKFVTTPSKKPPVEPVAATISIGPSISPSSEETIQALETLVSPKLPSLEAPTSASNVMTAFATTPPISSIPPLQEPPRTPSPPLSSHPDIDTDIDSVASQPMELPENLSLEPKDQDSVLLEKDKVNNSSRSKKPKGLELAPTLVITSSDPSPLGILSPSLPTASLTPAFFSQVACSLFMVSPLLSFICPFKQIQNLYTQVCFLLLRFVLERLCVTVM
# Outline: as §1
# [11] = molecular target: T7, ETV2 (Homo sapiens, UniProt O00321 1-342)
# T7 sequence: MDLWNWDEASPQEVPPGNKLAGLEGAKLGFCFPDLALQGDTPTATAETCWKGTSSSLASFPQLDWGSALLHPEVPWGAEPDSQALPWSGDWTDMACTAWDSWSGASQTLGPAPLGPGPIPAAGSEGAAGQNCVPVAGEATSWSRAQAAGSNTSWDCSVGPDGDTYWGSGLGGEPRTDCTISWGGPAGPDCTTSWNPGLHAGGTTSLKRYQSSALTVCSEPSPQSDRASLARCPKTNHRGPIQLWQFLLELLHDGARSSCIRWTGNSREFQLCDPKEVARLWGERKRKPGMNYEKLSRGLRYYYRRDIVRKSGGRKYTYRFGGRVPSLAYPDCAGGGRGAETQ
# Outline: as §1
# [12] = molecular target: T8, ELF3 (Homo sapiens, UniProt P78545 1-371)
# T8 sequence: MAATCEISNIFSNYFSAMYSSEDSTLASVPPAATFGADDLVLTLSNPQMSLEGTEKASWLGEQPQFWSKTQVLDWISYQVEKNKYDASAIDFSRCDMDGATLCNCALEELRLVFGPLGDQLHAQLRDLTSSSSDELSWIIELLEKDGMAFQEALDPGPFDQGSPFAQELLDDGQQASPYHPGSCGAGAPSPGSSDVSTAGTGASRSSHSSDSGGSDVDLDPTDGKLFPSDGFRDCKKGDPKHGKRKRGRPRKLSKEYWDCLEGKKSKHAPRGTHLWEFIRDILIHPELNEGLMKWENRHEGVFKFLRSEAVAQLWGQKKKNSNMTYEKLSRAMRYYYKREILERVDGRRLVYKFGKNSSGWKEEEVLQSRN
# Outline: as §1
# [13] = molecular target: ETV1 (Homo sapiens, UniProt P50549 1-477)
# ETV1, sequence (P50549 whole entry): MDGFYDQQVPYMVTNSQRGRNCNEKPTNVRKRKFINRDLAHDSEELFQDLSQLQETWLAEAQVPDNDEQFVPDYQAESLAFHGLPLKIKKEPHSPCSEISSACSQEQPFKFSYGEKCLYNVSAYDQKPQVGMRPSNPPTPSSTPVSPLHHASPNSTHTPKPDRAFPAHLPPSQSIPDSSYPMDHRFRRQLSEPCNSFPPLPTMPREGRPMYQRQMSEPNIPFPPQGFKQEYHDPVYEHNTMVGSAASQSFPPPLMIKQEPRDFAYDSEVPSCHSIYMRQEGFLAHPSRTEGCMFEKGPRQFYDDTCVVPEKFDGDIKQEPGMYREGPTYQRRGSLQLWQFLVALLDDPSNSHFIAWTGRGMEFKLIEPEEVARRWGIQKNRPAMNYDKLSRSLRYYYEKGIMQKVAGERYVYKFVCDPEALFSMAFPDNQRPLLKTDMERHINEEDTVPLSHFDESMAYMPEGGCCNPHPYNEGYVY
# Outline: as §1
# [14] = molecular target: T9, ERF (Homo sapiens, UniProt P50548 1-548)
# T9 sequence: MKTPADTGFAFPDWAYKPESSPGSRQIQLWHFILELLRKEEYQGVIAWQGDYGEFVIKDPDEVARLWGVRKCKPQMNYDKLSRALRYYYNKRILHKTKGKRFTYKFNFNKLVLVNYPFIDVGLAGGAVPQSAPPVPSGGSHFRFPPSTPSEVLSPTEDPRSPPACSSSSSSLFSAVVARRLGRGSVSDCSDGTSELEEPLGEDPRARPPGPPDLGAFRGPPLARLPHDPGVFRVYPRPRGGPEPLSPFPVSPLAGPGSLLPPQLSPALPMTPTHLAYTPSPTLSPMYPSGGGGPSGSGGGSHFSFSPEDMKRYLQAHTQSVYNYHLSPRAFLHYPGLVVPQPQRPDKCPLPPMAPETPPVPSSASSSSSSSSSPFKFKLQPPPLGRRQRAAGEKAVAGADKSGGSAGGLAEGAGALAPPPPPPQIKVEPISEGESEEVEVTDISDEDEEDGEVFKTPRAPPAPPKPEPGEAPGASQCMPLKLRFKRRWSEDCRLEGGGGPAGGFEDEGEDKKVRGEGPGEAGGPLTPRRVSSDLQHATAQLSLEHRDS
# Outline: as §1
# [15] = molecular target: T10, ETV3L (Homo sapiens, UniProt Q6ZN32 1-361)
# T10 sequence: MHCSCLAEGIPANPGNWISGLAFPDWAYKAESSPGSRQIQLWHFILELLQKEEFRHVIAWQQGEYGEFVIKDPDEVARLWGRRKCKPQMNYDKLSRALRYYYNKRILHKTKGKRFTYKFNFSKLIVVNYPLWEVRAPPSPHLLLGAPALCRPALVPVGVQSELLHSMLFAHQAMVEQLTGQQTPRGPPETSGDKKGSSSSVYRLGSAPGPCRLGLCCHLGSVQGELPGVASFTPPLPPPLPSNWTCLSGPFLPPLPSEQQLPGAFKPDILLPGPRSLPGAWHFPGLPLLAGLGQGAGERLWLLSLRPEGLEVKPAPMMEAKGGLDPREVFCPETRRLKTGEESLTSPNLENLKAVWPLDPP
# Outline: as §1
# [16] = molecular target: T11, ETS2 (Homo sapiens, UniProt P15036 1-469)
# T11 sequence: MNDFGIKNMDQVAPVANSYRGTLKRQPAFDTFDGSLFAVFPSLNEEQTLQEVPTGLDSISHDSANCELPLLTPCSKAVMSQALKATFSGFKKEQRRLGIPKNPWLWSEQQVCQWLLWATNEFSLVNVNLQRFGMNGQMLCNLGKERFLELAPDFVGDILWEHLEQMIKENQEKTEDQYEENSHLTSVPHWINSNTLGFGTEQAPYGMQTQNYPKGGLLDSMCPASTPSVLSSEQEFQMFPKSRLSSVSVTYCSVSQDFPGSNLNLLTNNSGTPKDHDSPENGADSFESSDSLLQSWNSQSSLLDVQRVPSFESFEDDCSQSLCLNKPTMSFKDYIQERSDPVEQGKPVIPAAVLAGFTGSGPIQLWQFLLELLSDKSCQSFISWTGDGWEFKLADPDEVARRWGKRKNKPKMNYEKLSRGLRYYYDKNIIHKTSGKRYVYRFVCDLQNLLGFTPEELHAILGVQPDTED
# Outline: as §1
# [17] = molecular target: T12, ETV7 (Homo sapiens, UniProt Q9Y603 1-341)
# T12 sequence: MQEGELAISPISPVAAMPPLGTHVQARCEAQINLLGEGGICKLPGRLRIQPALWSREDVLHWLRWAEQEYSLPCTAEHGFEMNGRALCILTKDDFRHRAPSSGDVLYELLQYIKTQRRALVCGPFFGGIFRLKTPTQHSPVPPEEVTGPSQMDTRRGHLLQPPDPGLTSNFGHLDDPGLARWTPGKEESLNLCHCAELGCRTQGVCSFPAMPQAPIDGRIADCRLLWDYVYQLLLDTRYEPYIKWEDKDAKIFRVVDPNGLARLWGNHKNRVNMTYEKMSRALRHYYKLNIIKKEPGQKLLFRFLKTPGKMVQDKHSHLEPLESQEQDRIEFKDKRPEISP
# Outline: as §1
# [18] = molecular target: T13, ETV3 (Homo sapiens, UniProt P41162-2 1-143)
# T13 sequence: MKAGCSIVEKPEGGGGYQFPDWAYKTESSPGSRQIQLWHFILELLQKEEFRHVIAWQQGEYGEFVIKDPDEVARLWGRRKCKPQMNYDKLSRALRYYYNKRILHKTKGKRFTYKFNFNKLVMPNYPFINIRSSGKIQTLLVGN
# Outline: as §1
# [19] = molecular target: ETV6 (Homo sapiens, UniProt P41212 1-452)
# ETV6, sequence (P41212 whole entry): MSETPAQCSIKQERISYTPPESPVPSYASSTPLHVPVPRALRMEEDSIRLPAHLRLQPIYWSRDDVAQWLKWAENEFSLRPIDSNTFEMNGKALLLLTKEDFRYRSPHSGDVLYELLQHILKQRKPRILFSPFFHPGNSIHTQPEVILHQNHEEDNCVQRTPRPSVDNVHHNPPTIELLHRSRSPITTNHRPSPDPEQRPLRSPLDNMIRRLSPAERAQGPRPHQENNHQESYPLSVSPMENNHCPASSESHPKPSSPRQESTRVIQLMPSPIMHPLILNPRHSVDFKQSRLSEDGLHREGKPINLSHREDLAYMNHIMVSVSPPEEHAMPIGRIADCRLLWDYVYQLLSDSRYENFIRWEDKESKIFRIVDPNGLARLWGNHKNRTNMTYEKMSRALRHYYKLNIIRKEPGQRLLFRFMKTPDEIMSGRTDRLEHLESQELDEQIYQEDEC
# Outline: as §1
sequence,measurement,setting,value
TGGCCG,binding signal,[1],"1.19 fold enrichment (6-mer frequency, TF over GST control)"
same,binding signal,[2],"1.15 fold enrichment (6-mer frequency, TF over GST control)"
same,binding signal,[3],"1.19 fold enrichment (6-mer frequency, TF over GST control)"
same,binding signal,[4],"1.08 fold enrichment (6-mer frequency, TF over GST control)"
same,binding signal,[5],"1.02 fold enrichment (6-mer frequency, TF over GST control)"
same,binding signal,[6],"1.17 fold enrichment (6-mer frequency, TF over GST control)"
same,binding signal,[7],"1.22 fold enrichment (6-mer frequency, TF over GST control)"
same,binding signal,[8],"1.17 fold enrichment (6-mer frequency, TF over GST control)"
same,binding signal,[9],"1.08 fold enrichment (6-mer frequency, TF over GST control)"
same,binding signal,[10],"1.06 fold enrichment (6-mer frequency, TF over GST control)"
same,binding signal,[11],"1.04 fold enrichment (6-mer frequency, TF over GST control)"
same,binding signal,[12],"1.14 fold enrichment (6-mer frequency, TF over GST control)"
same,binding signal,[13],"1.04 fold enrichment (6-mer frequency, TF over GST control)"
same,binding signal,[14],"1.05 fold enrichment (6-mer frequency, TF over GST control)"
same,binding signal,[15],"1.07 fold enrichment (6-mer frequency, TF over GST control)"
same,binding signal,[16],"1.06 fold enrichment (6-mer frequency, TF over GST control)"
same,binding signal,[17],"1.06 fold enrichment (6-mer frequency, TF over GST control)"
same,binding signal,[18],"1.11 fold enrichment (6-mer frequency, TF over GST control)"
same,binding signal,[19],"1.11 fold enrichment (6-mer frequency, TF over GST control)"

# From PMC7862700, “An all-to-all approach to the identification of sequence-specific readers for epigenetic DNA modifications on cytosine”
